Here are results for 7 compounds from PubChem BioAssay (Tox21).

SMILES strings stand for the structures. “And” between values parts separate entries of the source, which are not always exact repeats. Identical values can stand only once. Inconclusive results are not listed. Where a structure was tested more than once in an assay, its records may differ in their call. The source made the active and inactive calls. Unless noted, calls follow the shape of the dose curve; as a rule, active = well fitted curve in the direction sought with a large enough effect in the repeat runs; inconclusive = weak or mixed curves; inactive = no such curve, though single readings can be large; an effect the other way counts as inactive or inconclusive.

Assay [1] addresses Thyrotropin receptor (Homo sapiens) (UniProt P16473). Kind of assay: qHTS assay to identify small molecule antagonists of the thyroid stimulating hormone receptor (TSHR) signaling pathway (AID 1259385; calls by dose curve; also: nearly all actives have a fitted effect of over 20% in size). The method, boiled down: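 TSHR-HEK293 cells were plated and held 18 h at 37C/5% CO2, then given compound plus Ro20-1724 and stimulated with TSH at 1.5 ng/mL final. After 30 min at room temperature, cAMP was detected with cAMP-d2/anti-cAMP-cryptate (1 h) by fluorescence.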

Assay [2] is described as follows: qHTS assay to identify small molecule agonists of the estrogen receptor alpha (ER-alpha) signaling pathway in the presence of an antagonist - cell viability counter screen (AID 1259386).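 Also: series mostly up to about 92 µM; cells exposed to compounds for 22 h at 37 °C before the viability read; nearly all actives have a fitted effect of over 30% in size.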 The method, boiled down: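 Using estrogen-depleted VM7Luc4E2 cells, the 15-concentration compound series was applied together with 10.0nM ICI-182,780 and incubated 22hr at 37C/5% CO2. Cell viability was then scored by CellTiter-Fluor.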
In general terms: In qHTS, concentration-response curves come from the screen itself.

In assay [3] the target is Progesterone receptor (Homo sapiens) (UniProt P06401). The assay is described as follows: qHTS assay to identify small molecule agonists of the progesterone receptor (PR) signaling pathway (AID 1346784; calls by dose curve; also: nearly all actives have a fitted effect of over 30% in size). The method, boiled down:
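Agonist mode, quantitative HTS format in a HEK 293T line expressing a UAS-controlled beta-lactamase reporter; 16 hr compound exposure at 37C in 2% charcoal-stripped FBS, then LiveBLAzer B/G FRET fluorescence.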

The target is the same in assay [4]. The assay is described as follows: qHTS assay to identify small molecule antagonists of the progesterone receptor (PR) signaling pathway (AID 1346795; active = well fitted inhibition curve with a large enough effect in the signal ratio in the repeat runs, not every such curve was filed as active; the % refers to the signal ratio; also: potency is read from the fitted curve at half-maximal effect). The method, boiled down: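 HEK293T PR-UAS-bla reporter cells in charcoal-stripped serum (2%) received compound after a 6 hr settling period, followed by R5020 agonist at 1 nM final; 16 hr incubation preceded the FRET substrate step and fluorescence measurement.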

The nature of assay [5]: qHTS assay to identify small molecule agonists of the progesterone receptor (PR) signaling pathway - cell viability counter screen (AID 1346799; calls by dose curve; also: nearly all actives have a fitted effect of over 45% in size). The method, boiled down: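 Counter screen for cytotoxicity: compound-treated PR-UAS-bla HEK293T cells (16 hr, 37C, 5% CO2) were assayed with CellTiter-Glo, luminescence measured after 30 min at room temperature.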
The nature of assay [6]: qHTS assay to identify small molecule antagonists of the TGF-beta/Smad signaling pathway - cell viability counter screen (AID 1346824). Also: nearly all actives have a fitted effect of over 50% in size. The method, boiled down: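 SBE-bla HEK 293T cells were plated overnight at 37 C, then given compounds in DMSO plus TGF-beta1 (added as 0.25 ng/mL solution) for 5 hr. After the bla read, CellTiter-Glo was added to the same wells and luminescence read after 30 min at room temperature.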

The nature of assay [7]: qHTS assay to identify small molecule agonists of the TGF-beta/Smad signaling pathway - cell viability counter screen (AID 1346829). Also: top concentration of the series differs between compounds; nearly all actives have a fitted effect of over 45% in size. The method, boiled down: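 Same-well cytotoxicity: CellTiter-Glo added after the 2 hr room-temperature beta-lactamase substrate step, luminescence measured 30 min later; cells had 5 hr of compound at 37 C.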
A short description of assay [8]: qHTS assay to identify small molecule agonists of the TGF-beta/Smad signaling pathway (AID 1346859; active = well fitted activation curve with a large enough effect in the signal ratio in the repeat runs, not every such curve was filed as active; the % refers to the signal ratio; also: series mostly up to about 77 µM). The method, boiled down:
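Smad-responsive beta-lactamase reporter cells (HEK 293T) received compounds from DMSO stocks after overnight attachment, were incubated 5 hr, then treated 2 hr with FRET substrate before dual-emission fluorescence measurement (405 nm excitation).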

Assay [9] in a line: Human pregnane X receptor (PXR) small molecule agonists, qHTS cell viability counter screen (AID 1346977). Also: nearly all actives have a fitted effect of over 50% in size. The method, boiled down:
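Measures live-cell protease fluorescence (CellTiter-Fluor) in PXR-Luc HepG2 cells treated 24hr with compounds at 37C. Cells had 5hr to attach before pin transfer of DMSO solutions.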

A short description of assay [10]: Caspase-3/7 induction in HepG2 cells by small molecules, qHTS assay (AID 1346978). Also: nearly all actives have a fitted effect of over 15% in size. The method, boiled down:
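Wild-type HepG2 cells (2,000/well) were settled 5 h at 37 C, 5% CO2, then exposed to compounds in DMSO for 17 h. Caspase-3/7 activity was read by luminescence 30 min after adding Caspase-Glo 3/7 reagent at room temperature.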

Assay [11] in a line: Caspase-3/7 induction in CHO-K1 cells by small molecules, qHTS cell viability counter screen (AID 1346979). Also: nearly all actives have a fitted effect of over 35% in size. Also: potency is read from the fitted curve at half-maximal effect. The method, boiled down: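 In the same wells as the caspase read, viability of compound-treated wild-type CHO-K1 cells was assessed using CellTiter-Fluor, added after 16hr at 37C and measured by fluorescence following 1hr further incubation.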
Assay [12] in a line: Caspase-3/7 induction in CHO-K1 cells by small molecules, qHTS assay (AID 1346980). Also: nearly all actives have a fitted effect of over 15% in size. The method, boiled down:
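Wild-type cells were seeded at 1,500 per well and settled 5 hr at 37 C, 5% CO2, then exposed to DMSO-dissolved compounds for 17 hr. Caspase-Glo 3/7 reagent was added, and luminescence was read after 30min at room temperature.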

The nature of assay [13]: Caspase-3/7 induction in HepG2 cells by small molecules, qHTS cell viability counter screen (AID 1346981). Also: series mostly up to about 92 µM; nearly all actives have a fitted effect of over 30% in size. The method, boiled down:
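After a 5-hr attachment period at 37 C and 5% CO2, wild-type HepG2 cells received compounds in DMSO. Sixteen hours later CellTiter-Fluor was dispensed and the fluorescent signal quantified after a further hour.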

Assay [14] has as its target Nuclear receptor subfamily 1 group I member 2 (Homo sapiens) (UniProt O75469). Kind of assay: Human pregnane X receptor (PXR) small molecule agonists, qHTS assay (AID 1346982). Also: nearly all actives have a fitted effect of over 35% in size. Also: potency is read from the fitted curve at half-maximal effect. The method, boiled down:
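Tox21 qHTS; PXR-Luc HepG2; compounds pinned from DMSO; 24 hr, 37 C; ONE-Glo luciferase detection, 30 min room temperature.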

The target is the same in assay [15]. Kind of assay: CYP3A4 induction through human pregnane X receptor (PXR) by small molecules, qHTS assay (AID 1346984). Also: nearly all actives have a fitted effect of over 40% in size. The method, boiled down: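 Cells (DPX-2; HepG2 with PXR element plus CYP3A4-promoter luciferase) settled 5hr, then were treated 24hr at 37C. A 3hr, 3uM-final Luciferin-IPA step preceded luminescence measurement with One-Glo.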
Assay [16] shares this target. Kind of assay: Human pregnane X receptor (PXR) activation by small molecules, qHTS assay (AID 1346985). Also: nearly all actives have a fitted effect of over 40% in size. The method, boiled down: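 DPX-2 cells (HepG2 co-transfected with a PXR response element and a CYP3A4-promoter luciferase construct) were seeded at 2,000 per well, rested 5 hr at 37C, then exposed to DMSO-dissolved compounds for 24 hr. Activation was read as luciferase luminescence.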

The target in assay [17] is Cytochrome P450 2D6 (Homo sapiens) (UniProt P10635). The assay is described as follows: Cytochrome P450 Family 2 Subfamily D Member 6 (CYP2D6) small molecule antagonists: luciferase reporter qHTS assay (AID 1671196). Also: nearly all actives have a fitted effect of over 50% in size. Also: potency is read from the fitted curve at half-maximal effect. The method, boiled down:
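Room-temperature luminescent CYP2D6 activity assay: compound preincubated 10 min with enzyme–substrate mix, NADPH-initiated reaction 1 h, detection reagent 20 min before reading.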
(Reporter assays use an easily measured gene product as a stand-in for the process of interest.)

The target in assay [18] is Thyrotropin-releasing hormone receptor (Homo sapiens) (UniProt P34981). The assay is described as follows: qHTS assay to identify small molecule antagonists of the thyrotropin-releasing hormone receptor (TRHR) signaling pathway (AID 1346877; active = well fitted inhibition curve with a large enough effect in the repeat runs, not every such curve was filed as active; also: series mostly up to about 51 µM). The method, boiled down:
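Calcium signal in dye-loaded TRHR/HEK293 cells; compounds added 5 min before TRH (1 nM final); fluorescence monitored 3 min at 1 s steps.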

Assay [19] has the same target. The assay is described as follows: qHTS assay to identify small molecule agonists of the thyrotropin-releasing hormone receptor (TRHR) signaling pathway (AID 1346891; calls by dose curve;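 also: HEK293 cells expressing TRHR with calcium dye readout; series mostly up to about 58 µM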). The method, boiled down:
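Agonist-mode calcium mobilisation screen: TRHR-transfected HEK293 cells cultured overnight (18 h), dye-loaded for 2 h at 37 °C, exposed to compounds, and monitored by fluorescence for 3 min.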

Assay [20] is described as follows: qHTS assay to identify small molecule antagonists of the progesterone receptor (PR) signaling pathway - cell viability counter screen (AID 1346798). Also: series mostly up to about 92 µM; nearly all actives have a fitted effect of over 50% in size. The method, boiled down:
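Same-well multiplex: after 16 hr at 37C with compound and R5020 stimulation, HEK293T cells carrying a UAS-bla reporter received LiveBLAzer substrate (2 hr RT), then CellTiter-Glo (30 min RT) for luminescent viability.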

Thyrotropin receptor (Homo sapiens), sequence (P16473 whole entry, looked up): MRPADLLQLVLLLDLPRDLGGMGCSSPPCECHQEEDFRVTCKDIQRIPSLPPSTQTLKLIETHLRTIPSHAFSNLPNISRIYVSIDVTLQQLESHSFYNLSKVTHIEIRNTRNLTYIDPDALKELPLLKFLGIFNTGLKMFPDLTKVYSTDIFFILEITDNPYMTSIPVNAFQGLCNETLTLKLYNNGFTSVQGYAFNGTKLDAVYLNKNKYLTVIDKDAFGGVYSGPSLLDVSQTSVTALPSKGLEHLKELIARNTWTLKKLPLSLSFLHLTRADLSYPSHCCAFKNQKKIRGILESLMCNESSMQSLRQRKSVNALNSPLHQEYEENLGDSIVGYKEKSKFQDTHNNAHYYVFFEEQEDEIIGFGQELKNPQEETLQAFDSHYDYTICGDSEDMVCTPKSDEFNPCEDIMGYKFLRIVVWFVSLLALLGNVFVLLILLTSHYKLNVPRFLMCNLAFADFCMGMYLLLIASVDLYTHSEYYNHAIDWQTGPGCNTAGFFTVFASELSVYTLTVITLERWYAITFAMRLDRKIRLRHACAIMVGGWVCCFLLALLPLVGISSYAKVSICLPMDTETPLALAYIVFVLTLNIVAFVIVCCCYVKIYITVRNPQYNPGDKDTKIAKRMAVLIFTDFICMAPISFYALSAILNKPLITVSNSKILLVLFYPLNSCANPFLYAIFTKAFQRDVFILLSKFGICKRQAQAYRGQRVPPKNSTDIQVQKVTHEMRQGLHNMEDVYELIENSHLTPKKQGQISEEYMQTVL
Cytochrome P450 2D6 (Homo sapiens), sequence (P10635 whole entry, looked up): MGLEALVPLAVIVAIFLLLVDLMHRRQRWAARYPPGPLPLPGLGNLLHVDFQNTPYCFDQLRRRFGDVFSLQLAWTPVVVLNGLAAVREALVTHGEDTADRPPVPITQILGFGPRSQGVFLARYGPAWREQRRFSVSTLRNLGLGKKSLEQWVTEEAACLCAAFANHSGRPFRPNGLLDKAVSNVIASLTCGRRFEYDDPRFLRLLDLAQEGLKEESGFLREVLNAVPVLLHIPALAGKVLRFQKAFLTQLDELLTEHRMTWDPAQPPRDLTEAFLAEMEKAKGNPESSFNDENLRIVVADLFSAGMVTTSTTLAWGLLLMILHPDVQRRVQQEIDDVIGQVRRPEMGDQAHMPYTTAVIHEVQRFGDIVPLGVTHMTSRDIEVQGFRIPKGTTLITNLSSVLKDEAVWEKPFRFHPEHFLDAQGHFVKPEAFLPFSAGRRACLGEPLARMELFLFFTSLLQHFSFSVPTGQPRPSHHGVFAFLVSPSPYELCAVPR
Progesterone receptor (Homo sapiens), sequence (P06401 whole entry, looked up): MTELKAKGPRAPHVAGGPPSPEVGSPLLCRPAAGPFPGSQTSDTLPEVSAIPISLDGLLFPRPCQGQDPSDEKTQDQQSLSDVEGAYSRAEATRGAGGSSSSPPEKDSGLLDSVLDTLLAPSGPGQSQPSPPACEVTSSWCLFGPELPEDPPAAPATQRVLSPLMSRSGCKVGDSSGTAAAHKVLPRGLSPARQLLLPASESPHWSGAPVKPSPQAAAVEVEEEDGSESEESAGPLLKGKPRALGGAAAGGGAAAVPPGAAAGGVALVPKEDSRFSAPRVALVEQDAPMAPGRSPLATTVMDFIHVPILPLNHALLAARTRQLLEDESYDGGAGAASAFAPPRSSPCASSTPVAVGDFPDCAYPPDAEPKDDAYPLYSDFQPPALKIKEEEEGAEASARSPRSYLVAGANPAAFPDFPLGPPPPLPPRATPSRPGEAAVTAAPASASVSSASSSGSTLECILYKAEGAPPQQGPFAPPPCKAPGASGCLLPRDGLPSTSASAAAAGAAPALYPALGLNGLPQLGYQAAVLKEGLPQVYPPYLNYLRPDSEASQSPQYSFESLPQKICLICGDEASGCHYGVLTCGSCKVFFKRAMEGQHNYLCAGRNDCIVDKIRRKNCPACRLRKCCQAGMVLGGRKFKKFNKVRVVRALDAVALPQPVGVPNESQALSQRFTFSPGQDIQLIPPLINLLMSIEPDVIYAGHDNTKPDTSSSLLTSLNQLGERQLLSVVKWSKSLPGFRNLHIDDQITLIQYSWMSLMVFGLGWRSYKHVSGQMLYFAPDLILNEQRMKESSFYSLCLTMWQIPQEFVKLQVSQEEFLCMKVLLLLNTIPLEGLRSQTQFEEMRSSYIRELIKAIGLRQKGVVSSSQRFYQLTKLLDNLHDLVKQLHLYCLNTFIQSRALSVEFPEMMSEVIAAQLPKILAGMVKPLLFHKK
Nuclear receptor subfamily 1 group I member 2 (Homo sapiens), sequence (O75469 whole entry, looked up): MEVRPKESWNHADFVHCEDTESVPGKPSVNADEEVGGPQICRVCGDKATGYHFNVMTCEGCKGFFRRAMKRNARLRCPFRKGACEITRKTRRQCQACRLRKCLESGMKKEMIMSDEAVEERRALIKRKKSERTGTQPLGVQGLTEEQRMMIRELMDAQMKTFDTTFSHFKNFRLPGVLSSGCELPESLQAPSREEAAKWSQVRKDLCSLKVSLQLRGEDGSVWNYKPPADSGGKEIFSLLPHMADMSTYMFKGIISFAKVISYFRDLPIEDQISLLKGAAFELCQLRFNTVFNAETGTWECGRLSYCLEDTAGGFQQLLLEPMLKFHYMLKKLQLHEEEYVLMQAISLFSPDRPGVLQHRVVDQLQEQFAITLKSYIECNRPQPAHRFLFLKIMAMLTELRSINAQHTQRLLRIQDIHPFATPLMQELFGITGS
Thyrotropin-releasing hormone receptor (Homo sapiens), sequence (P34981 whole entry, looked up): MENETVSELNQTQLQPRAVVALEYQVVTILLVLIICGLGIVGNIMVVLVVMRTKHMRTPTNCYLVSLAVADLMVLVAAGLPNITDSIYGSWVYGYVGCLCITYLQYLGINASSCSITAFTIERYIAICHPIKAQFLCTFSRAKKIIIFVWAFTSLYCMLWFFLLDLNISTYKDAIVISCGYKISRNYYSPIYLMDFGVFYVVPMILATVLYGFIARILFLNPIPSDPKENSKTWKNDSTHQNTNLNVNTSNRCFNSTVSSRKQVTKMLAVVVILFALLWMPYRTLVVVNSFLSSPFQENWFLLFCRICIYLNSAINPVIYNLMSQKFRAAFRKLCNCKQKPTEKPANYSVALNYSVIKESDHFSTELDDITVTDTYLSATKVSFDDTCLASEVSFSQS

Consider `CCCCC/C(C=O)=C\c1ccccc1`, for which the result in [1], in [8] and in [12] was inactive. The Potency entry in assay [2], in assay [3], in [4], in [5], in [6] and in assay [7] was “inactive” in each case. For the same compound, the Potency entry in assay [9], in assay [10], in [11], in assay [13], in [14] and in [15] was “inactive” in each case. Moreover, the Potency result in [16] is “inactive”. Further, the Potency in assay [17] is 63.4 µM (active) and inactive.

`COC(=O)c1ccc(O)cc1`: the compound was classed as inactive in assay [1], in [8], in [18] and in [12]. Also, the Potency result in [2], in [3], in [4], in assay [5], in assay [6] and in assay [7] was “inactive” each time. Besides, the Potency entry in assay [19], in assay [9], in assay [10], in assay [11], in assay [13] and in [14] was “inactive” each time. Further, the Potency result in assay [15], in assay [16] and in assay [17] was “inactive” in each case.

As for `C/C=C/c1ccc(O)c(OC)c1`, the compound was called inactive in [1], in [8], in [18] and in assay [12]. Also, the Potency result in assay [2], in assay [3], in assay [4], in assay [5], in assay [6] and in assay [7] was “inactive” each time. The Potency result in assay [19], in assay [9], in assay [10], in [11], in assay [13] and in assay [14] was “inactive” each time. Further, the Potency entry in assay [15], in assay [16] and in assay [17] was “inactive” throughout.

Consider `CCN(CC)CCOC(=O)c1ccc(N)cc1`, for which the compound was classed as inactive in [1], in assay [8], in assay [18] and in assay [12]. Besides, the Potency entry in assay [2], in [3], in [4], in assay [5], in assay [6] and in assay [7] was “inactive” throughout. In addition, the Potency result in [19], in assay [10], in assay [11], in assay [14], in assay [15] and in assay [16] was “inactive” each time. The Potency in assay [17] was 5.95 µM (active) and 15.5 µM (active).

Take `CCCCNC(=O)NS(=O)(=O)c1ccc(N)cc1`: the compound was called inactive in assay [1], in [8], in [18] and in assay [12]. Besides, the Potency entry in assay [2], in assay [3], in assay [4], in assay [20], in assay [6] and in assay [7] was “inactive” throughout. Besides, the Potency entry in assay [19], in assay [10], in assay [11], in assay [14], in assay [15] and in [16] was “inactive” each time. Also, in assay [17], the Potency entry is “inactive”.

For the compound `CC(=O)OC/C=C(C)/C=C/C=C(C)/C=C/C1=C(C)CCCC1(C)C`, the result in [1], in assay [8], in assay [18] and in assay [12] was inactive. The Potency entry in assay [2], in assay [3], in assay [4], in [6], in [7] and in [19] was “inactive” throughout. The Potency result in [9], in assay [10] and in [13] was “inactive” throughout. The Potency in assay [11] is 66.9 µM (active) and 68.6 µM (active) and inactive; in assay [14], 59.6 µM (active) and 34.4 µM (active) and 15 µM (active); in [17] it was 34.7 µM (active) and inactive.

In the case of `C[C@]12CC[C@@H]3c4ccc(O)cc4C[C@@H](CCCCCCCCCS(=O)CCCC(F)(F)C(F)(F)F)[C@H]3[C@@H]1CC[C@@H]2O` (stereo partly drawn), the outcome in assay [1], in assay [8], in assay [18] and in [12] was inactive. Moreover, the Potency result in assay [2], in assay [3], in assay [5], in assay [6], in assay [7] and in [19] was “inactive” throughout. The Potency result in assay [10] and in assay [17] was “inactive” throughout. The Potency in assay [4] is 1720 nM (active).
